# Measurements: ChEMBL document CHEMBL1961873, “Compounds: GSK PKIS; Assays: Nanosyn kinase panel” (2012)
# Legend:
# [1] = test system: Epidermal growth factor receptor (Homo sapiens), P00533 [T790M]; conditions: at 1 µM
# [2] = test system: Epidermal growth factor receptor (Homo sapiens), P00533 [L858R,T790M]; conditions: at 0.1 µM
# [3] = test system: Epidermal growth factor receptor (Homo sapiens), P00533 [L858R,T790M]; conditions: at 1 µM
# [4] = biological target: Ephrin type-A receptor 2 (Homo sapiens) (UniProt P29317); conditions: at 0.1 µM
# Sequence of Ephrin type-A receptor 2 (Homo sapiens) (P29317 whole entry): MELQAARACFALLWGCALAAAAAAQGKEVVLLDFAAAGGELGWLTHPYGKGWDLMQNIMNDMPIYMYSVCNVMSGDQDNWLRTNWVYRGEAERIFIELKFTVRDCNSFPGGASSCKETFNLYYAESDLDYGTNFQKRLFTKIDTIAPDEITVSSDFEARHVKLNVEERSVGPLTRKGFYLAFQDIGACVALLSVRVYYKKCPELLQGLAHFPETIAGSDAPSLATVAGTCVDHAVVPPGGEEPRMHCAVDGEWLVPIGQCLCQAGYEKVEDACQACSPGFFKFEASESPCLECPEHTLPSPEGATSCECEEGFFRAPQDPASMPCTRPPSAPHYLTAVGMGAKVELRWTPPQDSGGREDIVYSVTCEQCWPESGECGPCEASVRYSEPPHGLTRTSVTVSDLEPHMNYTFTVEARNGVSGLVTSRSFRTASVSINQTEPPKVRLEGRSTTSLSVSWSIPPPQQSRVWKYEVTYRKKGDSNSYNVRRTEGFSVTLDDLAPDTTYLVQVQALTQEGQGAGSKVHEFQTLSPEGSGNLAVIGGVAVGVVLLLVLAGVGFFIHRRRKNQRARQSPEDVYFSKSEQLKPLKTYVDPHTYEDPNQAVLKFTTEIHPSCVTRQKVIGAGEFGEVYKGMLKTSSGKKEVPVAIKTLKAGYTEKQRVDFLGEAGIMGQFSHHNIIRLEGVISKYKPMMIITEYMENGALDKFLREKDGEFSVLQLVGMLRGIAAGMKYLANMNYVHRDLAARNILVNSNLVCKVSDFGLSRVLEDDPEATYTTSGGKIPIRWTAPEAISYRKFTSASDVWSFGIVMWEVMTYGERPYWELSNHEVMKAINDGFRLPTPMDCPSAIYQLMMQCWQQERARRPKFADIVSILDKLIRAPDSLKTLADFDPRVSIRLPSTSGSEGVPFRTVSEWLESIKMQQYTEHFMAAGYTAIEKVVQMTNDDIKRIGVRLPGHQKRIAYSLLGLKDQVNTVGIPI
# [5] = biological target: Ephrin type-A receptor 2 (Homo sapiens) (UniProt P29317); conditions: at 1 µM
# [6] = biological target: T1, Ephrin type-A receptor 3 (Homo sapiens) (UniProt P29320); conditions: at 0.1 µM
# T1 sequence (whole entry): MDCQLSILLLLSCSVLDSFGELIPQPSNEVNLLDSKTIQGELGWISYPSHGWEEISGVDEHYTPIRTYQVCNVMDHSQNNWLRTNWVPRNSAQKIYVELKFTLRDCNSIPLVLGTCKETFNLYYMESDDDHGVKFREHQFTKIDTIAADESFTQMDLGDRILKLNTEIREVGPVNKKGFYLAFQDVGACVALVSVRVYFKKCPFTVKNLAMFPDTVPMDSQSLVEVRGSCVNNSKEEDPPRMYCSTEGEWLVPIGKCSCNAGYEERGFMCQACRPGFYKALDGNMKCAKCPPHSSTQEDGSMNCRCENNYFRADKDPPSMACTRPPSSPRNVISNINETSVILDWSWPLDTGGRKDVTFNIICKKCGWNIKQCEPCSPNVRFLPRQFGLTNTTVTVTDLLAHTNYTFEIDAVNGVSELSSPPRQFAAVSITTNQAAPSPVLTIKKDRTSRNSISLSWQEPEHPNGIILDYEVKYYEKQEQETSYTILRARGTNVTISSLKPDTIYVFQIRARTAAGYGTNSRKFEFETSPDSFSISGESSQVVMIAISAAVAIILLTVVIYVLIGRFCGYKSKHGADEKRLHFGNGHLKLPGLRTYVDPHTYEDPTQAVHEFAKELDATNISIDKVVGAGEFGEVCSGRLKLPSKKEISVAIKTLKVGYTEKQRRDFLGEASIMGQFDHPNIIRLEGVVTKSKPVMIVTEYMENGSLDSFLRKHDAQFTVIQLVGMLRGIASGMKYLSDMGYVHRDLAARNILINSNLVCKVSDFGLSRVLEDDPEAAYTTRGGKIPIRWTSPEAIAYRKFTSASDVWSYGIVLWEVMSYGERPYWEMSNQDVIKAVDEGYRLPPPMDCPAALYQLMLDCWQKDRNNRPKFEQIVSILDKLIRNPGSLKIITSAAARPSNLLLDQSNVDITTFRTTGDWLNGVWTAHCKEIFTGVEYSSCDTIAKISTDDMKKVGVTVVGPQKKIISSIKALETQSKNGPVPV
# [7] = biological target: T1, Ephrin type-A receptor 3 (Homo sapiens); conditions: at 1 µM
# [8] = biological target: Ephrin type-A receptor 4 (Homo sapiens) (UniProt P54764); conditions: at 0.1 µM
# [9] = biological target: Ephrin type-A receptor 4 (Homo sapiens) (UniProt P54764); conditions: at 1 µM
# [10] = biological target: T2, Ephrin type-B receptor 2 (Homo sapiens) (UniProt P29323); conditions: at 0.1 µM
# T2 sequence (whole entry): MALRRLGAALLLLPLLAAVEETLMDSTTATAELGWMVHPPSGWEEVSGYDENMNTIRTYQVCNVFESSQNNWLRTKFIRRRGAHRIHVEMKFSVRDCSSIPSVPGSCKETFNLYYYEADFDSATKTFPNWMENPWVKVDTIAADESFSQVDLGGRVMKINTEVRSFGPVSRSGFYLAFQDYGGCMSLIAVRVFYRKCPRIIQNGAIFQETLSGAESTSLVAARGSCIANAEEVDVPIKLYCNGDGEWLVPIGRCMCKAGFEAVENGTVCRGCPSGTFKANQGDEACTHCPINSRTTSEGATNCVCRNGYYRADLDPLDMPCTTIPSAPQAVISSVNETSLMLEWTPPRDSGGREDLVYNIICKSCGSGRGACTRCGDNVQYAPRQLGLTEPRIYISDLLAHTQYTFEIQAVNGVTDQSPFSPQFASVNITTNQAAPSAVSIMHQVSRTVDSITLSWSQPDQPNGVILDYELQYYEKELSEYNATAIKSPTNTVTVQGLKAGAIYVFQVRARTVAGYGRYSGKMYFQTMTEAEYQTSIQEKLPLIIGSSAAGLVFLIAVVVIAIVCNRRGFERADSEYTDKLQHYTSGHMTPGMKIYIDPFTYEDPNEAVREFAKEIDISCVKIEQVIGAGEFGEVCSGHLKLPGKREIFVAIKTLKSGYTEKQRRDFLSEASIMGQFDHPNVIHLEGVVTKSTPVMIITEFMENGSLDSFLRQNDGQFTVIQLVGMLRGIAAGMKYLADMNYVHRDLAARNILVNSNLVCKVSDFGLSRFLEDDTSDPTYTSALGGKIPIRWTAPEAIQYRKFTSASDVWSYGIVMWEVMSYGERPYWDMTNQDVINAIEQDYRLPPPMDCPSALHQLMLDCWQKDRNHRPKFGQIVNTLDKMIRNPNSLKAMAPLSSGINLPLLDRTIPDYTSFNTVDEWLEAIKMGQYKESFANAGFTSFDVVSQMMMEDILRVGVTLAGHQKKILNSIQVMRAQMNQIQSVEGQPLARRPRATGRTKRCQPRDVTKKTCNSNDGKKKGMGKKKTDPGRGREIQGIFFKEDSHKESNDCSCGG
# [11] = biological target: T2, Ephrin type-B receptor 2 (Homo sapiens); conditions: at 1 µM
# [12] = biological target: T3, Ephrin type-B receptor 3 (Homo sapiens) (UniProt P54753); conditions: at 0.1 µM
# T3 sequence (whole entry): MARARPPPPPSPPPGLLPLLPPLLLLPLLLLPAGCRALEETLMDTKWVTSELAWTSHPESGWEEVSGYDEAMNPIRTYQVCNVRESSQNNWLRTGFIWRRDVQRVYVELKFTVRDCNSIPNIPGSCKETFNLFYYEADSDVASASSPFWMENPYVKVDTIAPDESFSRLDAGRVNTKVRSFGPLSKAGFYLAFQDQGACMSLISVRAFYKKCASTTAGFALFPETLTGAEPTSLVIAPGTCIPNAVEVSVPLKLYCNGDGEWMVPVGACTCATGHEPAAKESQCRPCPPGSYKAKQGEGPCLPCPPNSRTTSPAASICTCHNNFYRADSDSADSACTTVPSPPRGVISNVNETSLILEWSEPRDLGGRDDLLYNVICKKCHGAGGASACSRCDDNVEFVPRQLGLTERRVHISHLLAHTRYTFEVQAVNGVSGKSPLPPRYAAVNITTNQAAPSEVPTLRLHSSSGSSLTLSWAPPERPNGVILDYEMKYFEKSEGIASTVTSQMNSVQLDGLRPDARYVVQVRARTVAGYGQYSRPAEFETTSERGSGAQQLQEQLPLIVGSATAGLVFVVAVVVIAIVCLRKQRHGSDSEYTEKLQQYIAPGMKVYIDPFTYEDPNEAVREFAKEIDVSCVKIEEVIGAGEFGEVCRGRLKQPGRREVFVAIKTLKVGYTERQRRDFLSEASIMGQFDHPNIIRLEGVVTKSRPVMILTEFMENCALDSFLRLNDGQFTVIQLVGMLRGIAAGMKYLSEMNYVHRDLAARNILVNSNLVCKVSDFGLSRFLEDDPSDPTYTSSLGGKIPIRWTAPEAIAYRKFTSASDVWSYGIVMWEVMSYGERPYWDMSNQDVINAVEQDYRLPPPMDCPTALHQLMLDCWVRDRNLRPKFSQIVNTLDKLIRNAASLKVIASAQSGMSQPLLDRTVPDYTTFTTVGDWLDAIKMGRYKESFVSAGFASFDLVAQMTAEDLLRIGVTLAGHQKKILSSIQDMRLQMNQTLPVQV
# [13] = biological target: T3, Ephrin type-B receptor 3 (Homo sapiens); conditions: at 1 µM
# [14] = biological target: T4, Ephrin type-B receptor 4 (Homo sapiens) (UniProt P54760); conditions: at 0.1 µM
# T4 sequence (whole entry): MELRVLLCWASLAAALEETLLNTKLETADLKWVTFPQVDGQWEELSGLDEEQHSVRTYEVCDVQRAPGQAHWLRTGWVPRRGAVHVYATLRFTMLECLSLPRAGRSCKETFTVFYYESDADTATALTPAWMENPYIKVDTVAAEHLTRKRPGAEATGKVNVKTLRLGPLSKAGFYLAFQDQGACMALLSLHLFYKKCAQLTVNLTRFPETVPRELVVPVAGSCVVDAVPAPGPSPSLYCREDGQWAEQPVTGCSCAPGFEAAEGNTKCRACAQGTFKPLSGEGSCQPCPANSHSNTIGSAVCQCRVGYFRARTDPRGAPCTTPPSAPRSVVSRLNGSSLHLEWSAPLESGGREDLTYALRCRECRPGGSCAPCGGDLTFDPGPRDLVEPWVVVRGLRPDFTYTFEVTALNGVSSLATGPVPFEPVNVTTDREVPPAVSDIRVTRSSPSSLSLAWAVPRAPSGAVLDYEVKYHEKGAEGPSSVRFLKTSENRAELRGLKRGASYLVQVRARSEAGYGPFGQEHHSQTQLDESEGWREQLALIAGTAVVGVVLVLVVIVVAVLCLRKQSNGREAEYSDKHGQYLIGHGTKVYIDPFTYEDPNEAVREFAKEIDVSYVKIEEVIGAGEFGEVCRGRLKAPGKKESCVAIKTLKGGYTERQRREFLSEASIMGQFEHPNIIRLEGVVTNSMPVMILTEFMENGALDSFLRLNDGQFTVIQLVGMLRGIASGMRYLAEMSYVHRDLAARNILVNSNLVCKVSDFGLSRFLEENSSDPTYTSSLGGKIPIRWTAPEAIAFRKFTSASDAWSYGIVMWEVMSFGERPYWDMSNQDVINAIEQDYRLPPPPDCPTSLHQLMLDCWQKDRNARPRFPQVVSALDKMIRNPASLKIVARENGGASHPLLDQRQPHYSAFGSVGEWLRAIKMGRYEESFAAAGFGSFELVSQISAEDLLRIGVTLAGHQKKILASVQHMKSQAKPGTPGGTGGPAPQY
# [15] = biological target: T4, Ephrin type-B receptor 4 (Homo sapiens); conditions: at 1 µM
# [16] = biological target: Receptor tyrosine-protein kinase erbB-2 (Homo sapiens) (UniProt P04626); conditions: at 0.1 µM
# Sequence of Receptor tyrosine-protein kinase erbB-2 (Homo sapiens) (P04626 whole entry): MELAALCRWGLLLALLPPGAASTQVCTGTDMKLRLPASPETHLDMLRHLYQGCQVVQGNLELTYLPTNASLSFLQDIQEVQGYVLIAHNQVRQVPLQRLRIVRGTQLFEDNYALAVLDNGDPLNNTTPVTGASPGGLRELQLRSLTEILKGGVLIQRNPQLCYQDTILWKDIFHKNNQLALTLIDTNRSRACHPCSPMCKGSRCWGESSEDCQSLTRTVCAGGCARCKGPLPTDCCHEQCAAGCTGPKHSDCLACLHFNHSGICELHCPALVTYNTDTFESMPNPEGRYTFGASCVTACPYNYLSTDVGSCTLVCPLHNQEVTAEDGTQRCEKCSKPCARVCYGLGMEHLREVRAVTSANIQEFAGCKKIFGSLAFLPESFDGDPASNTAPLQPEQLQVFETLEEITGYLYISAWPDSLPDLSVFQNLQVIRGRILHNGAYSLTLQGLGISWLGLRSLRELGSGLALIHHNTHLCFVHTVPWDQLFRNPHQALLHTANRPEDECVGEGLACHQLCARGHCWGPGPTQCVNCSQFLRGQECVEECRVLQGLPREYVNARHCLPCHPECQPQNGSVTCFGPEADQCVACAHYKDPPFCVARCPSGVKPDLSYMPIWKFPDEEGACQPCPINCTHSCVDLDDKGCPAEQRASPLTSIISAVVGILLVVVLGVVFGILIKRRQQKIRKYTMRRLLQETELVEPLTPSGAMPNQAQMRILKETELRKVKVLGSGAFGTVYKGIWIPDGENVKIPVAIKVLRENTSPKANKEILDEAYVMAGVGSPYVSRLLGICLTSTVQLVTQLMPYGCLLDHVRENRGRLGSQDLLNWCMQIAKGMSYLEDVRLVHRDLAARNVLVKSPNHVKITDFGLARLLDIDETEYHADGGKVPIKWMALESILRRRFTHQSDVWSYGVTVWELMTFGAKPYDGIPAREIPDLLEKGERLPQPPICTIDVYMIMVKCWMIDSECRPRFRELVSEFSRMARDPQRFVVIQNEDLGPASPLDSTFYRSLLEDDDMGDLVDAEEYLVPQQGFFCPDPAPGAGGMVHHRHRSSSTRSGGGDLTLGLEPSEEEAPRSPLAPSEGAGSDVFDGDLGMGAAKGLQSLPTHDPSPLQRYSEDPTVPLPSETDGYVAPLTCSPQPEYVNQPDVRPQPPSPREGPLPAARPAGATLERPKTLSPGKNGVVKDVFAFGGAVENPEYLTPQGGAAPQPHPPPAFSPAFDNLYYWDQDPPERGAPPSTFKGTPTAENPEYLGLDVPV
# [17] = biological target: Receptor tyrosine-protein kinase erbB-2 (Homo sapiens) (UniProt P04626); conditions: at 1 µM
# [18] = biological target: Receptor tyrosine-protein kinase erbB-4 (Homo sapiens) (UniProt Q15303); conditions: at 0.1 µM
# Sequence of Receptor tyrosine-protein kinase erbB-4 (Homo sapiens) (Q15303 whole entry): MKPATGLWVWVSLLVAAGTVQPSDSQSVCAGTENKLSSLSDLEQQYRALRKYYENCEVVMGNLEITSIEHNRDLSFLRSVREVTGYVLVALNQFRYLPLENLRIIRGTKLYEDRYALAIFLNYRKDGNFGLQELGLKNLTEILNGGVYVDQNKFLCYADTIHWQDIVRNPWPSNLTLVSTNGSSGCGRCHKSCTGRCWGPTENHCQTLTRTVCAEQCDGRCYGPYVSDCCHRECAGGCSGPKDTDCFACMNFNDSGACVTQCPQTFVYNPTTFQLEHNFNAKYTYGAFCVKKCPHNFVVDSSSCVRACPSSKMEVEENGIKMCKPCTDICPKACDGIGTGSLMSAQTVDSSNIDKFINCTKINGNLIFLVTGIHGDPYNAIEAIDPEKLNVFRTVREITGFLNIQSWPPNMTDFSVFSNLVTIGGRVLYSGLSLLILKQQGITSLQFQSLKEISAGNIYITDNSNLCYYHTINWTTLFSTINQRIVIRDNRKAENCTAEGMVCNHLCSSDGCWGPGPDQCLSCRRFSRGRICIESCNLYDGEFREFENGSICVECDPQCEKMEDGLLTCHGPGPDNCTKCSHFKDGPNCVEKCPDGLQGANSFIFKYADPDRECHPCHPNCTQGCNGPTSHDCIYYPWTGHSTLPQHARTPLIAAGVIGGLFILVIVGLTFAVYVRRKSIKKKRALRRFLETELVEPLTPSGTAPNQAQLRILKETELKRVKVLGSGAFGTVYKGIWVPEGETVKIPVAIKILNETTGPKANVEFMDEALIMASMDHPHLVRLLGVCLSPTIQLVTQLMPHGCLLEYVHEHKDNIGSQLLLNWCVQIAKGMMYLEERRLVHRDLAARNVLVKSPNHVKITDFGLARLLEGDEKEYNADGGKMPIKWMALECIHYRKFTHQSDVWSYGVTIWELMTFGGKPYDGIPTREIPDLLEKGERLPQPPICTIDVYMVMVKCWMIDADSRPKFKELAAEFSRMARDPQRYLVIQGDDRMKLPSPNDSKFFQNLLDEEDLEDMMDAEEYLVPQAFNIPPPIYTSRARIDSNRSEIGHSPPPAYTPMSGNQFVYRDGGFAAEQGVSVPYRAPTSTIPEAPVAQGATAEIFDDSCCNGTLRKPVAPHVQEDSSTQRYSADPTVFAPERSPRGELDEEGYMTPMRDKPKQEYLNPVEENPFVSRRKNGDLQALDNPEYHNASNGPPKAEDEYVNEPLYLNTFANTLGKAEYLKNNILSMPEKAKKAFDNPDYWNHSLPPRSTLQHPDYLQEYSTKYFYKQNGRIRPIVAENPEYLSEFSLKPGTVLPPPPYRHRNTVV
# [19] = biological target: Receptor tyrosine-protein kinase erbB-4 (Homo sapiens) (UniProt Q15303); conditions: at 1 µM
# [20] = biological target: Tyrosine-protein kinase Fer (Homo sapiens) (UniProt P16591); conditions: at 0.1 µM;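 note: reported figures are averaged percent inhibition of FER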
# Sequence of Epidermal growth factor receptor (Homo sapiens), P00533 [L858R,T790M] (P00533 whole entry T790M/L858R, looked up): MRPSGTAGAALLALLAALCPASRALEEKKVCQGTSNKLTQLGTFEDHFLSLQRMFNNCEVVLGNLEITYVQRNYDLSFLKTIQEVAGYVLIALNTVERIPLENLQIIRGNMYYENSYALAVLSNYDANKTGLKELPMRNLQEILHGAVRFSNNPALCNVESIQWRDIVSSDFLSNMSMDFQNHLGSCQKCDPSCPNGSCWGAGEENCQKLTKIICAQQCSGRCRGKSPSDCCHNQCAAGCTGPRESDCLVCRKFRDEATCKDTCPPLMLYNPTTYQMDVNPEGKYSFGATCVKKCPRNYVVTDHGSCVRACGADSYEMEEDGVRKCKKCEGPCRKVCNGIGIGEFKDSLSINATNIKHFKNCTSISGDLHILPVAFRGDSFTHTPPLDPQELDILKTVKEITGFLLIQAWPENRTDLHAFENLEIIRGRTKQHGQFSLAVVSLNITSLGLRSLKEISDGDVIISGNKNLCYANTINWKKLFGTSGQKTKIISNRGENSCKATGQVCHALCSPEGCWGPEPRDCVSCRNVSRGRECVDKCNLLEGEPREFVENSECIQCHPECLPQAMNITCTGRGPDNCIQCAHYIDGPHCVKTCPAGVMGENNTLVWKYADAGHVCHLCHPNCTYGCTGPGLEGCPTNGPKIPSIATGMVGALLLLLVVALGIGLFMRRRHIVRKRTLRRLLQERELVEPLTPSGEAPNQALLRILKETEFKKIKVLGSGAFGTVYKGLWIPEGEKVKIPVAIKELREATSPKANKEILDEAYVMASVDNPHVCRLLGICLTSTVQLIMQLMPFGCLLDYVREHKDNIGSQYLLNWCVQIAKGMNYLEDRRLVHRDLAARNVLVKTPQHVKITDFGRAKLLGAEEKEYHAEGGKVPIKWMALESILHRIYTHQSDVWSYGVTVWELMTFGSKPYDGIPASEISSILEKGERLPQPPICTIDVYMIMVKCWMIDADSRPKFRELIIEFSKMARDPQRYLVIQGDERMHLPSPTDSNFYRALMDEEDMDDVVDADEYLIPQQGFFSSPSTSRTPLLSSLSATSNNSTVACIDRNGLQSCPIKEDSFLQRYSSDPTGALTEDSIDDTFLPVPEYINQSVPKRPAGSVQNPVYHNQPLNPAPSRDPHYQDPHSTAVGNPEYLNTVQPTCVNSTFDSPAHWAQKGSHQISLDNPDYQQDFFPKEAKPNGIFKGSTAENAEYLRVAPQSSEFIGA
Compound,inhibition [1] [%],inhibition [2] [%],inhibition [3] [%],inhibition [4] [%],inhibition [5] [%],inhibition [6] [%],inhibition [7] [%],inhibition [8] [%],inhibition [9] [%],inhibition [10] [%],inhibition [11] [%],inhibition [12] [%],inhibition [13] [%],inhibition [14] [%],inhibition [15] [%],inhibition [16] [%],inhibition [17] [%],inhibition [18] [%],inhibition [19] [%],inhibition [20] [%]
O=C1NC(=O)C(c2cccc(Cl)c2)=C1Nc1ccc(Cl)c(C(=O)O)c1,4.13,0.67,2.52,0.74,0.86,5.42,4.05,8.74,7.75,5.83,3.04,10.6,4.29,0.79,0.05,2.66,1.74,7.3,10,3.46
NC(=O)Cc1ccccc1Oc1nccc(-c2c(-c3ccc(F)cc3)ncn2C2CCNCC2)n1,0.65,0.76,4.08,-0.02,-0.27,2.08,3.17,5.89,-0.14,6.12,6.53,3.13,4.05,0.65,2.09,2.21,-1.85,12.1,17.1,6.39
NCc1ccc(-n2c(-c3nonc3N)nc3cnccc32)cc1,3.16,4.81,5.05,0.49,0.85,7,4.64,9.54,5.62,6.63,8.48,7.61,3.86,2.23,1.42,2.39,2.56,16.3,18,3.01
CS(=O)(=O)CCNCc1ccc(-c2ccc3ncnc(Nc4ccc(OCc5ccccc5)c(Br)c4)c3c2)o1,15.8,1.22,-0.73,-1.09,-2.25,1.29,1.45,7,10.9,7.88,6.61,-1.4,-0.23,-1.9,-0.22,10.8,73.5,42.6,79.8,2.74
Fc1ccc(-c2ncn(C3CCNCC3)c2-c2ccnc(Oc3ccc4c(c3)OCO4)n2)cc1,6.05,1.3,7.04,3.08,2.37,3.63,10.3,11.3,15.4,10.6,16.5,5.97,3.71,1.53,3.9,-0.35,12,10.6,19.3,6.11
COc1ccc(C2=C(N3CCc4ccccc43)C(=O)NC2=O)cc1,2.96,1.12,2.08,2.52,0.56,7.52,5.91,10.6,12.4,11,11.3,3.73,6.05,3.74,4.2,4.12,2.07,8.75,12.9,5.39
CCc1nccc2c1nc(-c1nonc1N)n2CC,-1.27,-0.81,1.48,0.61,0.69,-0.26,1.46,0.87,-5.92,-5.8,-7.41,2.73,-3.8,1.19,1.5,-0.18,-3.91,8.55,9.58,5.29
C#Cc1cccc(Nc2ncnc3ccc(OCCCCNCCS(C)(=O)=O)cc23)c1,14.6,3.12,22.8,-2.77,-2.32,1.3,5.15,12.3,15.3,10.3,19.4,4.21,0.73,1.68,-1.52,6.37,29.9,24.8,63.8,2.76
